We go through 40 compounds from PubChem BioAssay (Tox21).

Each structure is given as a SMILES string. Records with an inconclusive call do not appear. Where a call stands in place of a potency, no number is given. Values without a mark were called inactive. Calls of active or inactive are those of the source. Calls come from the whole dose curve.
Potency is the fitted concentration of half-maximal effect.

A short description of this experiment: qHTS assay to identify small molecule agonists or antagonists of the thyroid stimulating hormone receptor (TSHR) signaling pathway - wild type cell line counter screen (AID 1259384). To be noted: HEK293 wild type, cAMP HTRF counter-screen; series mostly up to 92.4 µM. The source says: U.S. Tox21 Program National Center for Advancing Translational Sciences [NCATS] NIH Chemical Genomics Center [NCGC] U.S. Environmental Protection Agency [EPA] National Institutes of Environmental Health Sciences [NIEHS] National Toxicology Program [NTP] U.S. Food and Drug Administration [FDA] Tox21 Assay Overview: TSHR is the receptor for thyrotropin (thyroid stimulating hormone or TSH), a member of the glycoprotein hormone family. TSH is released by the anterior pituitary gland and is the main regulator of thyroid gland growth and development. Upon binding circulating thyrotropin, a G-protein signal cascade activates adenylyl cyclase and […] cAMP concentration is increased. cAMP is a key second messenger involved extensively in cellular signal transduction pathways associated with the majority of G-protein coupled receptors (GPCRs). The activation of these GPCRs by neurotransmitters, lipids, nucleotides, peptides and hormones results in the activation or the inhibition of plasma membrane-bound adenylate cyclase through heterotrimeric G-proteins. A cell-based TSHR-Hek293 assay can be used to identify TSHR agonists. To eliminate the false positive compounds identified from screening a cell-based TSHR-Hek293 cell line, cAMP assay in a wild type Hek293 cells was used as a counter screening.
Tox21 Assay Protocol Summary: Hek293 cells (wild type) were dispensed at 800 cells/4 uL/well in 1536-well white plates using a Multidrop dispenser. After the assay plates were incubated at a 37 C/5% CO2 incubator for 18 hrs, 23 nL of compounds dissolved in DMSO, positive controls or DMSO only was transferred to the assay plate by a pin tool, followed by 1 ul medium containing Ro20-1724. After 30 min of incubation at room temperature, 2.5 ul/well of cAMP-d2 and 2.5 ul/well of anti-cAMP-cryptate were added respectively into the assay plates using a Flying Reagent Dispenser. The plates were incubated at room temperature for 1 hr. The fluorescence intensity in the plates was measured using an Envision plate reader. Each test compound was measured at 15 concentrations and in triplicates.
In general terms: In qHTS, concentration-response curves come from the screen itself.
As for `O=C1[C@H]2CCCC[C@H]2C(=O)N1CCCCN1CCN(c2nsc3ccccc23)CC1`, the Potency result is “inactive”.
On the same count and under the same terms, the result for `O=[N+]([O-])c1ccc2[nH]ncc2c1` reads “inactive”; that for `CC(C)O.CC(C)O.CCOC(=O)/C=C(\C)O.CCOC(=O)/C=C(\C)O.[Ti]`, “inactive”; that for `C=C(C)C(=O)OCCO`, “inactive”.
As for `O=C(O)C(S)C(S)C(=O)O` (stereo not given), the Potency result was “inactive”.
The same measure, in the same setting: the result for `C[C@@H]1C[C@H]2[C@@H]3CCC4=CC(=O)C=C[C@]4(C)[C@@]3(F)[C@@H](O)C[C@]2(C)[C@@]1(O)C(=O)COC(=O)c1ccncc1` reads “inactive”.
Take `Cc1ccc(C(C)OC(=O)C2(C)CCC(C(=O)O)C2(C)C)cc1` (stereo not given): the Potency result is “inactive”.
Turning to `CCN(CC)CCNC(=O)c1cc(Br)c(N)cc1OC`, the Potency result is “inactive”.
Same read-out and setting: the result for `CCCCO` reads “inactive”; that for `C[N+]1(CC2COC(c3ccccc3)(C3CCCCC3)O2)CCCCC1` (stereo not given), “inactive”.
On to `CC1CCC(=O)C1=O` (stereo not given), for which the Potency entry was “inactive”.
With `COc1cc(Cl)c(OC)cc1N`, the Potency result is “inactive”.
Consider `CC(C)(C)Cl`, for which the Potency entry is “inactive”.
On to `O=C(O)c1ccco1`, for which the Potency result was “inactive”.
For `c1ccc(-c2ccccn2)nc1`, the Potency result is “inactive”.
Consider `Cc1ccc(C(=O)Oc2ccc(C(O)CNC(C)(C)C)cc2OC(=O)c2ccc(C)cc2)cc1` (stereo not given), for which the Potency is 0.0362 µM (active).
Take `COS(=O)(=O)C(F)(F)F`: the Potency entry was “inactive”.
For `NS(=O)(=O)c1ccc(N2CCCCS2(=O)=O)cc1`, the Potency result is “inactive”.
`CC(COCCO)OCCO` (stereo not given): the Potency result is “inactive”.
`O=C(NCC1CN(c2ccc(N3CCOCC3=O)cc2)C(=O)O1)c1ccc(Cl)s1` (stereo not given): the Potency entry was “inactive”.
`CCN(CC)CCOC(=O)C(c1ccccc1)C1CCCCC1` (stereo not given): the Potency result is “inactive”.
As to `CCCCOC(=O)CCCCCCCC(=O)OCCCC`, the Potency entry was “inactive”.
Consider `Cc1oc(-c2ccccc2)nc1CCOc1cccc2c1ccn2CCC(=O)O`, for which the Potency result was “inactive”.
Consider `CC(C)Cc1ccc(C(C)C(=O)OCc2ccccn2)cc1` (stereo not given), for which the Potency entry was “inactive”.
As to `C/C=C/C=C/CO`, the Potency result was “inactive”.
As to `CC(C)(COC(=O)c1ccccc1)COC(=O)c1ccccc1`, the Potency entry is “inactive”.
Still for that read-out and setting: the entry for `C=CC(=O)OCCOc1ccccc1` is “inactive”.
For the compound `C[C@H](CCC(=O)O)[C@H]1CC[C@H]2[C@@H]3CC[C@@H]4C[C@H](O)CC[C@]4(C)[C@H]3C[C@H](O)[C@]12C`, the Potency result was “inactive”.
With `CCNc1cc(O)ccc1C`, the Potency result was “inactive”.
For `CN(C)c1ccc(/C=C/c2ccc([N+](=O)[O-])cc2)cc1`, the cAMP activity change was 6.39% [at 8.39 µM, hits give high values].
As to `CN1C[C@H]2c3ccccc3Oc3ccc(Cl)cc3[C@@H]2C1`, the Potency entry is “inactive”.
In the case of `O=C(OCCCCCCOC(=O)c1ccccc1)c1ccccc1`, the Potency entry was “inactive”.
Regarding `O=CC1CC=CCC1` (stereo not given), the Potency entry is “inactive”.
On the same count and under the same terms, the entry for `O=C(O)c1ccccc1Cl` is “inactive”; for `CCOc1ccc(N=Nc2ccc(/C=C/c3ccc(N=Nc4ccc(OCC)cc4)cc3S(=O)(=O)O)c(S(=O)(=O)O)c2)cc1` it is “inactive”.
For `COC(C)OC`, the Potency entry is “inactive”.
Turning to `O=C1C(O)=C(O)C(=O)C(O)=C1O`, the Potency entry was “inactive”.
For the compound `CCOC(=O)COC(=O)c1cc(Oc2ccc(C(F)(F)F)cc2Cl)ccc1[N+](=O)[O-]`, the Potency entry was “inactive”.
For the compound `CCCCCCOC(=O)NC(=N)c1ccc(NCc2nc3cc(C(=O)N(CCC(=O)OCC)c4ccccn4)ccc3n2C)cc1`, the Potency entry was “inactive”.
Consider `OCCN1CCN(CCCN2c3ccccc3C=Cc3ccccc32)CC1`, for which the Potency entry was “inactive”.
